Experimental data taken from PubChem BioAssay (Tox21).
Results filed as inconclusive are left out. Entries that show only a call come without a potency. Calls of active or inactive are those of the source. Calls come from the whole dose curve; as a rule, active = well fitted activation curve with a large enough effect in the repeat runs; inconclusive = weak or mixed curves; inactive = no such curve, though single readings can be large or run the other way.

Assay: qHTS assay for small molecules that induce genotoxicity in human embryonic kidney cells expressing luciferase-tagged ATAD5 (AID 651632); note: nearly all actives have a fitted effect of over 15% in size
Conditions: HEK293T ATAD5-luciferase induction, 16 h; series mostly up to 83.3 µM
Method in brief: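 Genotoxicity read-out via ATAD5-luciferase: HEK293T cells, 16 hr compound incubation at 37C, Amplite detection.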

SMILES | Potency
CCCCOC(=O)COC(=O)c1ccccc1C(=O)OCCCC | inactive
CC(C)(C#N)N=NC(C)(C)C#N | inactive
c1ccc(C2CO2)cc1 (stereo not drawn) | inactive
CC(C)Nc1nc(Cl)nc(NC(C)C)n1 | inactive
CC(C)CON=O | inactive
Clc1cccc(Cl)c1 | inactive
CCCCCCCCCCCCCl | inactive
COP(=S)(OC)Oc1ccc(Sc2ccc(OP(=S)(OC)OC)cc2)cc1 | inactive
Nc1ncn[nH]1 | inactive
CC(C)(O)C#N | inactive
NC(=O)CN1CCCC1=O | inactive
CCNc1nc(Cl)nc(NC(C)(C)C#N)n1 | inactive
O=C1CCCO1 | inactive
CCCCCCCC[N+](C)(CCCCCCCC)CCCCCCCC | inactive
CN(C)c1nc(=O)n(C2CCCCC2)c(=O)n1C | inactive
Cn1c(-c2ccccc2)cc(-c2ccccc2)[n+]1C | inactive
N#CCCCCC#N | inactive
C[C@]12CCC(=O)C=C1CC[C@@H]1[C@@H]2CC[C@@]2(C)[C@H]1CC[C@]2(C)O | inactive
Clc1ccc(C(Cl)(Cl)Cl)cc1 | inactive

SMILES | Potency
O=P(OCCCl)(OCCCl)OCCCl | inactive
CC[n+]1c(-c2ccccc2)c2cc(N)ccc2c2ccc(N)cc21 | inactive
CCOP(=O)(OCC)OCC | inactive
COc1ccc(O)c(C(C)(C)C)c1 | inactive
CN(C)c1ccccc1 | inactive
CCC1(c2ccc(N)cc2)CCC(=O)NC1=O (stereo not drawn) | inactive
CCOP(=S)(OCC)SCn1c(=O)oc2cc(Cl)ccc21 | inactive
CC(C)=CC1C(C(=O)OCc2cccc(Oc3ccccc3)c2)C1(C)C (stereo not drawn) | inactive
O=C(O)c1nn(Cc2ccc(Cl)cc2Cl)c2ccccc12 | inactive
N#Cc1nn(-c2c(Cl)cc(C(F)(F)F)cc2Cl)c(N)c1S(=O)C(F)(F)F (stereo not drawn) | inactive
O=NN(c1ccccc1)c1ccccc1 | inactive
N#Cc1cccnc1 | inactive
CC(C)COC(=O)c1ccccc1C(=O)OCC(C)C | inactive
O=[N+]([O-])c1ccc(Nc2ccccc2)cc1 | inactive
CNC(=O)Oc1cccc2c1OC(C)(C)C2 | inactive
ClC(Cl)=C(Cl)C(Cl)=C(Cl)Cl | inactive
CCCCOCC1CO1 (stereo not drawn) | inactive
ClCc1ccccn1 | inactive
O=[N+]([O-])/N=C1\NCCN1Cc1ccc(Cl)nc1 | inactive
